40 compounds from PubChem BioAssay (NCI) can be followed below.

The structures appear in SMILES notation. Compounds without any hit were thinned out: in the full panel of roughly 83,000, 20% have a hit.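 Assay: single dose, 48 h. Readout: percent growth (0 = no net growth; negative = cell death). Active: <10.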 The source made the active and inactive calls.

This test relates to PC-3 prostate. The test can be described thus: NCI-60 one-dose screen, 48 h (100 = growth as untreated, 0 = no growth, -100 = all killed). Particulars: 10 µM unless noted. Here is the method: Growth inhibition of the PC-3 human tumor cell line is measured as a screen for anti-cancer activity. Cells are grown in 96 well plates and exposed to the test compound for 48 hours. Compounds are tested at a single concentration, which is 10^-5 M for most compounds. The reported endpoint is percent growth (GI% or GIPRCNT), where numbers from 0 - 100% represent growth inhibition, and numbers from -100% - 0 represent cell death. For example, a value of 40 represents 60% growth inhibition. A value of 0 means no net growth occurred over the course of the experiment. A value of -40 indicates 40% of cells at the beginning of the experiment died by the end of the experiment. A value of -100 means all cells are dead at the end of the experiment.
NCI-60 Human Tumor Cell Lines Screen was performed using the standard one-dose NCI protocol, which is described in more detail at https://dtp.cancer.gov/discovery_development/nci-60/default.htm.
Compounds with GIPRCNT values below 10 were considered active. Activity score was based on GIPRCNT using the following formula: […]
Score is 0 for GIPRCNT values of 100 or above, 50 for GIPRCNT values of 0, and 100 for GIPRCNT values of -100.
`Clc1cccc(CNc2c3ccccc3nc3ccccc23)c1`: the growth is 23.5% (inactive).

As for `COc1ccc2nc(-c3ccc(-c4noc(-c5ccc(Cl)cc5)n4)cc3)[nH]c2c1`, the growth was 67.1% (inactive).

Consider `COc1ccc(-c2cnc(-c3ccncc3-c3cccc(OC)c3)o2)cc1`, for which the growth was 16.9% (inactive).

As for `Cc1ccccc1Nc1n[nH]c(Cc2ccccc2)n1`, the growth was 86.5% (inactive).

Consider `O=C(Nc1cccc(-n2ccc3c(NC(=O)c4ccccc4)nccc32)c1)c1ccc(N2CCOCC2)c(C(F)(F)F)c1`, for which the growth was 23.7% (inactive).

In the case of `c1ccc(CCn2cccc2)nc1`, the growth was 98.9% (inactive).

Consider `C=C1C(=O)O[C@H]2[C@H]1CC/C(COC(=O)NCc1[nH]nc3ccccc13)=C\CC[C@@]1(C)O[C@@H]21`, for which the growth is 28.8% (inactive).

Take `COc1cc(OC)c(Cl)cc1N`: the growth is 88.7% (inactive).

As to `Cn1cnc([N+](=O)[O-])c1S(=O)(=O)Oc1ccccc1`, the growth is 86.5% (inactive).

Turning to `CCOC(=O)CCN(CCC(=O)OCC)c1ccccc1`, the growth is 93% (inactive).

For `CO[C@H](C(=O)[C@@H](O)[C@@H](C)O)[C@@H]1Cc2cc3cc(O[C@H]4C[C@@H](O[C@H]5C[C@@H](O)[C@H](O)C(C)O5)[C@H](O)C(C)O4)c(C)c(O)c3c(O)c2C(=O)[C@H]1O[C@H]1C[C@@H](O[C@H]2C[C@@H](O[C@H]3C[C@](C)(O)C(=O)C(C)O3)[C@@H](O)C(C)O2)[C@H](O)C(C)O1` (stereo not given in full), the growth is 6.86% (active).

Take `Cc1ccc(OC2=C(C#N)C(=N)N3C(=NN2)Sc2c(C)ccc(C)c23)cc1`: the growth was 82.4% (inactive).

On to `O=C1SCN(Cc2ccccc2)CN1Cc1ccccc1`, for which the growth was 86.3% (inactive).

Turning to `COc1ccc(C(=O)OC2C(OC3C(O)COC(O[C@H]4C[C@H]5[C@@H]6CC=C7C[C@@H](O)CC[C@]7(C)[C@H]6CC[C@]5(C)[C@H]4[C@H](C)C(=O)CCC(C)C)C3OC(C)=O)OCC(O)C2O)cc1` (stereo not given in full), the growth was -32.6% (active).

Consider `Cc1ccccc1NC(=O)c1sc2nc3c(cc2c1N)C(=O)CCC3`, for which the growth was 30.3% (inactive).

Consider `O=c1oc2ccccc2cc1-c1cc(-c2ccc(-c3cc(-c4cc5ccccc5oc4=O)nc(-c4cc5ccccc5oc4=O)c3)cc2)cc(-c2cc3ccccc3oc2=O)n1`, for which the growth was 101% (inactive).

For the compound `O=c1c2cc(Br)cc(Br)c2nc(-c2ccc(Cl)cc2)n1/N=C/c1cccc(F)c1`, the growth is 67% (inactive).

In the case of `CCCCCCCCCCCCCCCCCC(=O)[O][Sn]([CH2]CCC)([CH2]CCC)[CH2]CCC`, the growth was -69.3% (active).

For the compound `CC(C)CCC(=O)[C@@H](C)[C@H]1[C@@H](OC2OCC(O)C(O)C2NS(C)(=O)=O)C[C@H]2[C@@H]3CC=C4C[C@@H](O)CC[C@]4(C)[C@H]3CC[C@]12C` (stereo not given in full), the growth is 4.46% (active).

Consider `Cc1ccc2c(C)c3c(ccc4ccccc43)c[n+]2c1`, for which the growth is 52.9% (inactive).

For the compound `COc1ccc(C2NC(=O)c3cc4c(cc3N2)OCO4)cc1` (stereo not given), the growth was 27.9% (inactive).

For `COc1ccc(Oc2nc(Nc3ccc(N4CCOCC4)cc3)ncc2NC(=O)Nc2cccc(OC)c2)cc1`, the growth is 48.4% (inactive).

Regarding `CC1CCN(CCCCCOc2ccc3oc4ccc(Cl)cc4c(=O)c3c2)CC1`, the growth is 55.1% (inactive).

For the compound `N=C(N)c1ccc(-c2ccc(-c3cccs3)s2)cc1F`, the growth is -72.4% (active).

As to `O=C(CCCCCCN1CC(=O)N2[C@@H](c3ccc(Cl)c(Cl)c3)c3[nH]c4ccccc4c3C[C@H]2C1=O)NO`, the growth was 25.7% (inactive).

Take `C/C(=N\NC(=O)CSc1nc2ccccc2c(=O)n1CCc1ccc(S(N)(=O)=O)cc1)c1ccc(Br)cc1`: the growth was 44.9% (inactive).

Take `COc1cccc(C2C(C#N)=C(N)Oc3cc4c(cc32)OCO4)c1` (stereo not given): the growth was 27.4% (inactive).

For the compound `N#Cc1ccc(-c2ccc(-c3cccs3)o2)cc1F`, the growth is 87.5% (inactive).

Regarding `COc1cc(/C=C\c2cc(/C=C\c3ccc(O)c(OC)c3)n(C(=O)Nc3ccc(C(F)(F)F)cc3)n2)ccc1O`, the growth is 38% (inactive).

In the case of `COc1ccc(/C=C/c2nc3ccccc3c(=O)n2-c2ccc(C#Cc3ccc(C(C)(C)C)cc3)cc2C)c(OC)c1`, the growth was 53% (inactive).

On to `COC(=O)[C@H](Cc1cn(C)cn1)NC(=O)[C@H](CC(C)C)NC(=O)Nc1cc(C(F)(F)F)cc(C(F)(F)F)c1`, for which the growth is -95.1% [100 µM] (active).

As for `COc1ccc(/C=C/C(=O)CCC(=O)O)cc1OC`, the growth was 111% (inactive).

As to `C[C@@H]1CC2C3CCC4=CC(=O)C=C[C@]4(C)[C@@]3(Cl)[C@@H](O)C[C@]2(C)[C@@]1(OC(=O)c1ccco1)C(=O)CCl` (stereo not given in full), the growth was 49.9% (inactive).

Take `COc1ccc(C2c3cccn3-c3ccccc3N2C(C)=O)cc1` (stereo not given): the growth was 78.4% (inactive).

In the case of `CCN1CCN(Cc2ccc(NC(=O)Nc3ccc(-n4ccc5c(NC(=O)c6ccccc6)nccc54)cc3)cc2C(F)(F)F)CC1`, the growth was 54.6% (inactive).

Consider `Fc1cc(-c2cnc3nonc3n2)c(Cl)cc1Cl`, for which the growth was 85.3% (inactive).

Turning to `COc1cccc(-c2nc3sccn3c2-c2ccnc(NCCN3CCCNS3(=O)=O)n2)c1`, the growth was 94.4% (inactive).

As to `CS(=O)(=O)c1ccc(C(=O)N/N=C/c2ccc3c(c2)OCO3)cc1`, the growth is 92% (inactive).

`CCCCCCCCCCCCCC1=NC(C)(C)CN1C(C)C`: the growth was -37.6% (active).

Regarding `Cc1c(C(=O)CCl)c(=O)n(-c2ccccc2)n1C`, the growth is 55.5% (inactive).
